Experimental data published in PubChem BioAssay (NCATS).
Results filed as inconclusive are left out. Activity calls are given as the source filed them. Calls come from the whole dose curve; as a rule, active = well fitted inhibition curve with a large enough effect; inconclusive = small, poorly fitted or top-dose-only effect; inactive = flat fitted curve, though single readings scatter.

Tests used:
[1] = qHTS profiling for inhibitors of Plasmodium falciparum proliferation (AID 504749); note: nearly all actives have a fitted effect of over 60% in size;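 for activity, negative = inhibition: 0% = DMSO vehicle and full inhibition = artemisinin control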; conditions: P. falciparum in erythrocytes, SYBR Green DNA, 72 h
Method in brief: (§1)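 SYBR Green fluorescence of parasite DNA, read after lysis and overnight dark incubation, measured growth over 72 h in erythrocyte culture at 0.3% parasitemia and 2.5% hematocrit. Data normalised to DMSO and 0.29 uM artemisinin, with plate-drift correction.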

3D7 = test: as above; conditions: P. falciparum in erythrocytes, SYBR Green DNA, 72 h; series mostly up to 28.7 µM
Method in brief: as §1

AA1029 = test: as above; conditions: P. falciparum in erythrocytes, SYBR Green DNA, 72 h; series mostly up to 28.7 µM
Method in brief: as §1

AS120 = test: as above; conditions: P. falciparum in erythrocytes, SYBR Green DNA, 72 h; series mostly up to 28.7 µM
Method in brief: as §1

ATS189 = test: as above; conditions: P. falciparum in erythrocytes, SYBR Green DNA, 72 h; series mostly up to 28.7 µM
Method in brief: as §1

ATS95 = test: as above; conditions: P. falciparum in erythrocytes, SYBR Green DNA, 72 h; series mostly up to 28.7 µM
Method in brief: as §1

C2A = test: as above; conditions: P. falciparum in erythrocytes, SYBR Green DNA, 72 h; series mostly up to 28.7 µM
Method in brief: as §1

CP185 = test: as above; conditions: P. falciparum in erythrocytes, SYBR Green DNA, 72 h; series mostly up to 28.7 µM
Method in brief: as §1

CP191 = test: as above; conditions: P. falciparum in erythrocytes, SYBR Green DNA, 72 h; series mostly up to 28.7 µM
Method in brief: as §1

CP192 = test: as above; conditions: P. falciparum in erythrocytes, SYBR Green DNA, 72 h; series mostly up to 28.7 µM
Method in brief: as §1

CP194 = test: as above; conditions: P. falciparum in erythrocytes, SYBR Green DNA, 72 h; series mostly up to 28.7 µM
Method in brief: as §1

CP201 = test: as above; conditions: P. falciparum in erythrocytes, SYBR Green DNA, 72 h; series mostly up to 28.7 µM
Method in brief: as §1

CP203 = test: as above; conditions: P. falciparum in erythrocytes, SYBR Green DNA, 72 h; series mostly up to 28.7 µM
Method in brief: as §1

CP211 = test: as above; conditions: P. falciparum in erythrocytes, SYBR Green DNA, 72 h; series mostly up to 28.7 µM
Method in brief: as §1

CP215 = test: as above; conditions: P. falciparum in erythrocytes, SYBR Green DNA, 72 h; series mostly up to 28.7 µM
Method in brief: as §1

CP217 = test: as above; conditions: P. falciparum in erythrocytes, SYBR Green DNA, 72 h; series mostly up to 28.7 µM
Method in brief: as §1

7G8 = test: as above; conditions: P. falciparum in erythrocytes, SYBR Green DNA, 72 h; series mostly up to 28.7 µM
Method in brief: as §1

[2] = at 28.7 µM (top of the series), parasite line A
[3] = at 28.7 µM (top of the series), parasite line B
Potency is the fitted concentration of half-maximal effect.

COc1ccc2c(c1)c1c3n2CCN(C)C3=NCC1
inactive: activity, negative = inhibition [1, 2] -3.91% | activity, negative = inhibition [1, 3] 11.3% | Potency (3D7) | Potency (AA1029) | Potency (AS120) | Potency (ATS189) | Potency (ATS95) | Potency (C2A) | Potency (CP185) | Potency (CP191) | Potency (CP192) | Potency (CP194) | Potency (CP201) | Potency (CP203) | Potency (CP211) | Potency (CP215) | Potency (CP217)

Cc1cc(CC(=O)O)c(C)n1-c1ccc(Cl)cc1
inactive: Potency (3D7) | Potency (ATS189) | Potency (ATS95) | Potency (C2A) | Potency (CP185) | Potency (CP192) | Potency (CP194) | Potency (CP201) | Potency (CP203) | Potency (CP211) | Potency (CP215)
active: Potency (7G8) 11.2 µM

Oc1c(Cl)cc(Cl)c(Cl)c1Cc1c(O)c(Cl)cc(Cl)c1Cl
active: Potency ([1]; parasite line A) 11.2 µM | Potency (7G8) 4.47 µM | Potency (AS120) 11.2 µM | Potency (CP191) 8.91 µM | Potency (CP194) 10.7 µM | Potency (CP201) 10.7 µM | Potency (CP203) 7.57 µM | Potency (CP211) 12 µM | Potency (CP215) 7.57 µM | Potency (CP217) 8.91 µM

CC[N+](C)(CC)CCOC(=O)C(O)(c1ccccc1)C1CCCCC1 (configuration not stated)
inactive: activity, negative = inhibition [1, 2] -48% | Potency (AA1029) | Potency (AS120) | Potency (ATS189) | Potency (ATS95) | Potency (C2A) | Potency (CP191) | Potency (CP192) | Potency (CP194) | Potency (CP201) | Potency (CP203) | Potency (CP215) | Potency (CP217)

O=[N+]([O-])c1cccc(S(=O)(=O)NCCNS(=O)(=O)c2cccc([N+](=O)[O-])c2)c1
inactive: activity, negative = inhibition [1, 2] -25.4% | Potency (3D7) | Potency (ATS189) | Potency (ATS95) | Potency (C2A) | Potency (CP185) | Potency (CP192) | Potency (CP194) | Potency (CP201) | Potency (CP211) | Potency (CP215) | Potency (CP217)

COc1cc(N)c(Cl)cc1C(=O)NC1CCN(Cc2ccccc2)CC1
inactive: activity, negative = inhibition ([1]; at 12.8 µM (top of the series), parasite line B) -11.7% | Potency (3D7) | Potency (AA1029) | Potency (AS120) | Potency (ATS189) | Potency (ATS95) | Potency (C2A) | Potency (CP185) | Potency (CP192) | Potency (CP194) | Potency (CP201) | Potency (CP203) | Potency (CP211) | Potency (CP215) | Potency (CP217)

O=S(c1cc(Cl)cc(Cl)c1O)c1cc(Cl)cc(Cl)c1O
active: Potency (CP191) 17.8 µM
inactive: Potency (7G8)

CC(C)(C)CC(C)(C)c1ccc(O)c(-n2nc3ccccc3n2)c1
active: Potency (7G8) 5.01 µM | Potency (AA1029) 12.6 µM
inactive: Potency (CP192) | Potency (CP194) | Potency (CP201) | Potency (CP203) | Potency (CP211) | Potency (CP215)

CN1CCC[C@@H]1CCO[C@](C)(c1ccccc1)c1ccc(Cl)cc1
active: Potency (7G8) 10 µM
inactive: activity, negative = inhibition [1, 3] -15.8% | Potency (3D7) | Potency (AS120) | Potency (ATS189) | Potency (C2A) | Potency (CP185) | Potency (CP192) | Potency (CP201) | Potency (CP211) | Potency (CP215)

Cn1c(=O)c2[nH]c(Br)nc2n(C)c1=O
inactive: activity, negative = inhibition [1, 3] -4.72% | Potency (3D7) | Potency (7G8) | Potency (AS120) | Potency (ATS189) | Potency (ATS95) | Potency (C2A) | Potency (CP185) | Potency (CP191) | Potency (CP192) | Potency (CP194) | Potency (CP201) | Potency (CP203) | Potency (CP211) | Potency (CP215) | Potency (CP217)

CC(C)(C)NC[C@H](O)COc1nsnc1N1CCOCC1
active: Potency (3D7) 6.31 µM | Potency (7G8) 0.631 µM | Potency (ATS189) 5.62 µM | Potency (CP191) 7.08 µM
inactive: Potency (CP201)

Cc1cc2c(OCC(CNC(C)(C)C)OC(=O)c3ccccc3)cccc2[nH]1 (configuration not stated)
inactive: Potency (CP185) | Potency (CP192) | Potency (CP194) | Potency (CP201) | Potency (CP211) | Potency (CP217)

C[N+]1(C)CCC(=C(c2ccccc2)c2ccccc2)CC1
inactive: Potency (AA1029) | Potency (AS120) | Potency (ATS189) | Potency (ATS95) | Potency (C2A) | Potency (CP185) | Potency (CP194) | Potency (CP201) | Potency (CP203) | Potency (CP211) | Potency (CP215) | Potency (CP217)

COC(=O)C(c1ccccc1Cl)N1CCc2sccc2C1 (configuration not stated)
active: Potency (7G8) 10 µM
inactive: Potency (C2A)

OC(C#CCN1CCCC1)(c1ccccc1)c1ccccc1
active: Potency (7G8) 11.2 µM | Potency (CP203) 15.1 µM
inactive: activity, negative = inhibition [1, 3] -24.9% | Potency (3D7) | Potency (C2A) | Potency (CP191) | Potency (CP201)

CC(=O)O[C@]1(C(C)=O)CC[C@H]2[C@@H]3C=C(Cl)C4=CC(=O)CC[C@]4(C)[C@H]3CC[C@@]21C
active: Potency ([1]; parasite line A) 12.6 µM | Potency (7G8) 11.2 µM | Potency (AA1029) 11.2 µM | Potency (AS120) 11.2 µM
